Reference: PubChem BioAssay (Tox21)
“And” between values parts separate entries of the source, which are not always exact repeats. Equal values may be shown once. Results filed as inconclusive are left out. Entries that show only a call come without a potency. A structure can be active in one record and inactive in another. The source made the active and inactive calls. The call rests on the fitted dose curve; in most records, active means well fitted curve in the direction sought with a large enough effect in the repeat runs; inconclusive means weak or mixed curves; inactive means no such curve, though single readings can be large; an effect the other way counts as inactive or inconclusive.

Columns and labels:
[1] = Human pregnane X receptor (PXR) small molecule agonists, qHTS cell viability counter screen (AID 1346977); further: nearly all actives have a fitted effect of over 50% in size
Procedure, shortened: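 PXR-Luc HepG2 cells in medium with 5% charcoal-stripped FBS were pre-incubated 5hr, then exposed to compounds for 24hr at 37C. Viability was read in the same wells by CellTiter-Fluor fluorescence, reagent added after 23hr with a 1hr incubation.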

[2] = Caspase-3/7 induction in HepG2 cells by small molecules, qHTS assay (AID 1346978); further: nearly all actives have a fitted effect of over 15% in size
Procedure, shortened: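 Wild-type HepG2 cells, 2,000/well, settled 5 hr at 37 C and 5% CO2, then compound-treated for 17 hr; caspase-3/7 activity read by luminescent Caspase-Glo 3/7 after 30 min at room temperature.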

[3] = Caspase-3/7 induction in CHO-K1 cells by small molecules, qHTS cell viability counter screen (AID 1346979); further: nearly all actives have a fitted effect of over 35% in size
Procedure, shortened: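 Wild-type CHO-K1 cells were seeded at 1,500 per well, rested 5hr at 37 C, then exposed to compounds in DMSO. After 16hr, CellTiter-Fluor reagent was added and fluorescence read 1hr later as the viability measure.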

[4] = Caspase-3/7 induction in CHO-K1 cells by small molecules, qHTS assay (AID 1346980); further: nearly all actives have a fitted effect of over 15% in size
Procedure, shortened: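 Wild-type CHO-K1 cells exposed to compounds for 17hr at 37 C, 5% CO2. Caspase-3/7 activity then measured by Caspase-Glo 3/7 luminescence after 30min at room temperature.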

[5] = Caspase-3/7 induction in HepG2 cells by small molecules, qHTS cell viability counter screen (AID 1346981); further: series mostly up to about 92 µM; nearly all actives have a fitted effect of over 30% in size
Procedure, shortened: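 Wild-type HepG2 cells (2,000/well) were allowed to settle for 5 hr at 37 C, 5% CO2, then dosed with compounds in DMSO by pin transfer. After 16 hr at 37 C, CellTiter-Fluor was added and fluorescence read 1 hr later.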

[6] = biological target: Nuclear receptor subfamily 1 group I member 2 (Homo sapiens) (UniProt O75469); assay: Human pregnane X receptor (PXR) small molecule agonists, qHTS assay (AID 1346982); further: nearly all actives have a fitted effect of over 35% in size; further: potency means the concentration at half of the fitted maximal effect
Sequence of Nuclear receptor subfamily 1 group I member 2 (Homo sapiens) (O75469 whole entry, looked up): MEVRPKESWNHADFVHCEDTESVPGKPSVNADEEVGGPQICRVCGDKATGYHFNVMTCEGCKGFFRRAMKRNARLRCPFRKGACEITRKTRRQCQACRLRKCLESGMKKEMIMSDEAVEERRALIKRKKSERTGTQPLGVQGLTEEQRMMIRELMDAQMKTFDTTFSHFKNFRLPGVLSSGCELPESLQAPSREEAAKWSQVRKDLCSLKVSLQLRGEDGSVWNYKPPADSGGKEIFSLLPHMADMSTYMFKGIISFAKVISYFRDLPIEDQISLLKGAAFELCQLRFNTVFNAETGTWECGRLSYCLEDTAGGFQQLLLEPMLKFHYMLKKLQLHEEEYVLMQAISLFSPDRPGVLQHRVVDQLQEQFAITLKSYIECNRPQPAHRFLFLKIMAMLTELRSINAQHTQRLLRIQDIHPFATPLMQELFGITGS
Procedure, shortened: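 PXR-Luc HepG2 cells (CYP3A4 promoter-driven luciferase) were seeded in medium with 5% charcoal-stripped FBS, left 5 hr at 37 C, then exposed to compounds in DMSO for 24 hr. Luminescence was read after ONE-Glo addition.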

[7] = biological target: Cytochrome P450 2D6 (Homo sapiens) (UniProt P10635); assay: Cytochrome P450 Family 2 Subfamily D Member 6 (CYP2D6) small molecule antagonists: luciferase reporter qHTS assay (AID 1671196); further: nearly all actives have a fitted effect of over 50% in size; further: potency means the concentration at half of the fitted maximal effect; on activity change, negative = inhibition: series mostly up to about 120 µM
Sequence of Cytochrome P450 2D6 (Homo sapiens) (P10635 whole entry, looked up): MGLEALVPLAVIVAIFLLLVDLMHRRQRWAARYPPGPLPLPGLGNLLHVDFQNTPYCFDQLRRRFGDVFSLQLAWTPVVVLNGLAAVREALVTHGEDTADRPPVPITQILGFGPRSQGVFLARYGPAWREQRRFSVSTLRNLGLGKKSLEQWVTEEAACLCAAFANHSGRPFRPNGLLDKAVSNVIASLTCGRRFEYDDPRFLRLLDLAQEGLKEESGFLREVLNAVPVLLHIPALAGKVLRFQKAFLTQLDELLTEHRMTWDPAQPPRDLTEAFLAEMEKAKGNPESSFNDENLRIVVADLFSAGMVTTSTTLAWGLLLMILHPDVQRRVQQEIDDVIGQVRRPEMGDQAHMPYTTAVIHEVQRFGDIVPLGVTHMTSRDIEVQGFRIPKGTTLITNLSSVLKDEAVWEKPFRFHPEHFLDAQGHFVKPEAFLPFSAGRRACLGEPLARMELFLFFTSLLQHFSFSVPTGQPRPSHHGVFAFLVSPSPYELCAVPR
Procedure, shortened: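 CYP2D6 enzyme–substrate mix was held with compound for 10 min at room temperature, then NADPH regeneration solution was added and the reaction ran 1 h at room temperature. Luciferin product was detected by luminescence after 20 min with detection reagent.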

[8] = biological target: Cytochrome P450 2C19 (Homo sapiens) (UniProt P33261); assay: Cytochrome P450 Family 2 Subfamily C Member 19 (CYP2C19) small molecule antagonists: luciferase reporter qHTS assay (AID 1671197); further: nearly all actives have a fitted effect of over 65% in size; further: potency means the concentration at half of the fitted maximal effect; on activity change, negative = inhibition: series mostly up to about 120 µM
Sequence of Cytochrome P450 2C19 (Homo sapiens) (P33261 whole entry, looked up): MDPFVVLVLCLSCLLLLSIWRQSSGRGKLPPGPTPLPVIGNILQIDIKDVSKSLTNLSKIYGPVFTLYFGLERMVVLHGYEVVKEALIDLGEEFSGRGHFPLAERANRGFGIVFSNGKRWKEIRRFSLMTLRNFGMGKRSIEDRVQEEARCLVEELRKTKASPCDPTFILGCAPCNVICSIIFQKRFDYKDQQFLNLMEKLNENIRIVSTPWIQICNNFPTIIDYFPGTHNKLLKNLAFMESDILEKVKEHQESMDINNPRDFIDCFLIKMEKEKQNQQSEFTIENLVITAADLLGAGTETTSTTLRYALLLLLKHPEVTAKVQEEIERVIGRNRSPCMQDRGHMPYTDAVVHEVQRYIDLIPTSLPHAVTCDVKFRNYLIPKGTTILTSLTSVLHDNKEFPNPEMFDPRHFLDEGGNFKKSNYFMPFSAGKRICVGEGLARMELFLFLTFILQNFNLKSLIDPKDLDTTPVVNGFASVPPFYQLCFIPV
Procedure, shortened: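 Compounds were tested on CYP2C19 activity via proluciferin conversion to luciferin. The 37C, 1 h reaction followed NADPH addition; detection reagent stopped it.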

[9] = biological target: Cytochrome P450 2C9 (Homo sapiens) (UniProt P11712); assay: Cytochrome P450 Family 2 Subfamily C Member 9 (CYP2C9) small molecule antagonists: luciferase reporter qHTS assay (AID 1671198); further: nearly all actives have a fitted effect of over 50% in size; further: potency means the concentration at half of the fitted maximal effect; on activity change, negative = inhibition: series mostly up to about 120 µM
Sequence of Cytochrome P450 2C9 (Homo sapiens) (P11712 whole entry, looked up): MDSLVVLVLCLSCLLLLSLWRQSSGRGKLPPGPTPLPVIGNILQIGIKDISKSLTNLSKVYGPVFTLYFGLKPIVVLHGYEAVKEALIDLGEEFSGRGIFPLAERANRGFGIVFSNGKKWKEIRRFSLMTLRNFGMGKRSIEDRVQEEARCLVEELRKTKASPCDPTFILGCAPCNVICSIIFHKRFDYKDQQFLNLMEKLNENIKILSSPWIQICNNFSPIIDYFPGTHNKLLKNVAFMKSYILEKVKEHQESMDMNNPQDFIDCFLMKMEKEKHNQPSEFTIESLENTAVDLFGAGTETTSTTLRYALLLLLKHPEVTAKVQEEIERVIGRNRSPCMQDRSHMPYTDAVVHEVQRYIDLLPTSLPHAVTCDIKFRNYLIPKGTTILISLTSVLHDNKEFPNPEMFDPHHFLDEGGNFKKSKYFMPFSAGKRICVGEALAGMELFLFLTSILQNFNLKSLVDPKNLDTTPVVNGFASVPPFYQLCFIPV
Procedure, shortened: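 P450-Glo proluciferin substrate with CYP2C9 enzyme; 10 min RT preincubation, then NADPH regeneration 1 h at 37C; luciferin detection reagent 20 min RT, luminescence in relative luminescence units.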

[10] = biological target: Cytochrome P450 1A2 (Homo sapiens) (UniProt P05177); assay: Cytochrome P450 Family 1 Subfamily A Member 2 (CYP1A2) small molecule antagonists: luciferase reporter qHTS assay (AID 1671199); further: nearly all actives have a fitted effect of over 50% in size; further: potency means the concentration at half of the fitted maximal effect; on activity change, negative = inhibition: series mostly up to about 120 µM
Sequence of Cytochrome P450 1A2 (Homo sapiens) (P05177 whole entry, looked up): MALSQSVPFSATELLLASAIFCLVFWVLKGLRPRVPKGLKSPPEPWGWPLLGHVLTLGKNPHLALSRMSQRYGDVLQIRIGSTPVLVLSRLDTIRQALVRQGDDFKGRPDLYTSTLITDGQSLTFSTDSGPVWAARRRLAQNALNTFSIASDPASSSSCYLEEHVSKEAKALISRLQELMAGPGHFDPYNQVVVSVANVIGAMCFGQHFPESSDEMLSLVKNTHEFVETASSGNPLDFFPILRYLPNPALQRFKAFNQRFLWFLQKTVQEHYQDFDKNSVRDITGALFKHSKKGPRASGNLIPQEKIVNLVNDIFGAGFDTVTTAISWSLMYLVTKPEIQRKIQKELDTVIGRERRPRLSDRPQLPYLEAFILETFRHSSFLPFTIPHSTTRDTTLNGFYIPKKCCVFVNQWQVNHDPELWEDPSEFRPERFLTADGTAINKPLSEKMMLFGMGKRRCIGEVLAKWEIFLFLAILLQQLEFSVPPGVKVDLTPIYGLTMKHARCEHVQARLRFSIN
Procedure, shortened: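 Human CYP1A2 activity measured with a P450-Glo proluciferin substrate; compounds in DMSO preincubated 10 min at room temperature with enzyme-substrate mix, then NADPH regeneration system added for 1 h. Luciferin detection reagent, 20 min, luminescence read.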

[11] = biological target: Voltage-gated inwardly rectifying potassium channel KCNH2 (Homo sapiens) (UniProt Q12809); assay: Human Ether-a-go-go-Related Gene (hERG) channel small molecule antagonists: fluorescence cell-based qHTS assay (AID 1671200)
Sequence of Voltage-gated inwardly rectifying potassium channel KCNH2 (Homo sapiens) (Q12809 whole entry, looked up): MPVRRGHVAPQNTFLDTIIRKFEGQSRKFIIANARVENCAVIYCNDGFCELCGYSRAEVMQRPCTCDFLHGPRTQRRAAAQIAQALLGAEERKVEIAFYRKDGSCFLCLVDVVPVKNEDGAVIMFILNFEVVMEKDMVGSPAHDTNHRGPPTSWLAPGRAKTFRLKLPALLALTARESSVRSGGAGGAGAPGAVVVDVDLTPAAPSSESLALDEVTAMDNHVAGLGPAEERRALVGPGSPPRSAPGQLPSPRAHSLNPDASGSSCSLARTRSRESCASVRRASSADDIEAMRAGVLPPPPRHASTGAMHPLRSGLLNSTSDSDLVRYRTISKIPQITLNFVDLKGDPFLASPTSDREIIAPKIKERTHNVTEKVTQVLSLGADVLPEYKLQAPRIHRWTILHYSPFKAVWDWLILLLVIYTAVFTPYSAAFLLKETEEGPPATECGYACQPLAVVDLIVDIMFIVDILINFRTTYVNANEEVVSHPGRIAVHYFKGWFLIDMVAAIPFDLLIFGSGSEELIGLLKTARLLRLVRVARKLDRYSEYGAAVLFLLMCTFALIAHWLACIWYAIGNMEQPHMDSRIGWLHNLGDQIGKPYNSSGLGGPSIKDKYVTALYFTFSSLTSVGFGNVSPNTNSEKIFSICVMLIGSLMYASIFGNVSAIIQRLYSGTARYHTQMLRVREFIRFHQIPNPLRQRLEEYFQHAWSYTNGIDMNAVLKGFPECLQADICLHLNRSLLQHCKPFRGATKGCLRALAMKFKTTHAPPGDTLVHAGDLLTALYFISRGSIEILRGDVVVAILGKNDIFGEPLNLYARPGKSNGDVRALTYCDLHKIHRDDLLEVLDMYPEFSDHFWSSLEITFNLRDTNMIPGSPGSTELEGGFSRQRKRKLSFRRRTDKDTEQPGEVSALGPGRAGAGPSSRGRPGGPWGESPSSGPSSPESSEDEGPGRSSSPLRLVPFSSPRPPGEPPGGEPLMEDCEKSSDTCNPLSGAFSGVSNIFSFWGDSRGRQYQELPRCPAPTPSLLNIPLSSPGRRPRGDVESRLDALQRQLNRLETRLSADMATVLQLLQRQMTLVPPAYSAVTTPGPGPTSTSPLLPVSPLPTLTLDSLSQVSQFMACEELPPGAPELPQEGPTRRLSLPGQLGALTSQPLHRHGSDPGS
Procedure, shortened: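 U2OS cells expressing the channel were plated at 1000 cells/well, incubated overnight at 37 C, then loaded with FluxOR II thallium-sensitive dye for 1 h at room temperature in the dark, with a further 10 min at room temperature before stimulation.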

[12] = biological target: Cytochrome P450 3A4 (Homo sapiens) (UniProt P08684); assay: Cytochrome P450 Family 3 Subfamily A Member 4 (CYP3A4) small molecule antagonists: luciferase reporter qHTS assay (AID 1671201); further: nearly all actives have a fitted effect of over 50% in size; further: potency means the concentration at half of the fitted maximal effect; on activity change, negative = inhibition: series mostly up to about 120 µM
Sequence of Cytochrome P450 3A4 (Homo sapiens) (P08684 whole entry, looked up): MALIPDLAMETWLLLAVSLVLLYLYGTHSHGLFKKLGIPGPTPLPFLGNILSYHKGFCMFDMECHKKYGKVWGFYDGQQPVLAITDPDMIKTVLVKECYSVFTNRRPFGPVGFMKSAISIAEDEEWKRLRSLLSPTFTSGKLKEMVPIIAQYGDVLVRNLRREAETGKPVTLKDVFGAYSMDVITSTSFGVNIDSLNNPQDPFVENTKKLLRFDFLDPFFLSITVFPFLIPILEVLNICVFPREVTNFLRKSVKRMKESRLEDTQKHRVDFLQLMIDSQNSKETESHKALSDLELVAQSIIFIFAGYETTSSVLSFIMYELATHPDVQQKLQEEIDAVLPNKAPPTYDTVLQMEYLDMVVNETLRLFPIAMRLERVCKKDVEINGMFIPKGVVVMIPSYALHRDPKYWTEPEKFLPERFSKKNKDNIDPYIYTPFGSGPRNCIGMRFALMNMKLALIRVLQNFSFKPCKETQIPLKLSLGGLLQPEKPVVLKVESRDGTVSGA
Procedure, shortened: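 P450-Glo CYP3A4 system with proluciferin substrate; compounds preincubated 10 min RT with enzyme-substrate mix, then NADPH regeneration added for 1 h RT. Detection reagent 20 min, luminescence read as relative luminescence units.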

[13] = biological target: Nuclear receptor subfamily 1 group I member 2 (Rattus norvegicus) (UniProt Q9R1A7); assay: Rat pregnane X receptor (rPXR) activation by small molecules, qHTS assay (AID 1346983); conditions: rPXR luciferase reporter cells, One-Glo luminescence, 24 h; stronger effect = higher value; further: nearly all actives have a fitted effect of over 20% in size
Sequence of Nuclear receptor subfamily 1 group I member 2 (Rattus norvegicus) (Q9R1A7 whole entry, looked up): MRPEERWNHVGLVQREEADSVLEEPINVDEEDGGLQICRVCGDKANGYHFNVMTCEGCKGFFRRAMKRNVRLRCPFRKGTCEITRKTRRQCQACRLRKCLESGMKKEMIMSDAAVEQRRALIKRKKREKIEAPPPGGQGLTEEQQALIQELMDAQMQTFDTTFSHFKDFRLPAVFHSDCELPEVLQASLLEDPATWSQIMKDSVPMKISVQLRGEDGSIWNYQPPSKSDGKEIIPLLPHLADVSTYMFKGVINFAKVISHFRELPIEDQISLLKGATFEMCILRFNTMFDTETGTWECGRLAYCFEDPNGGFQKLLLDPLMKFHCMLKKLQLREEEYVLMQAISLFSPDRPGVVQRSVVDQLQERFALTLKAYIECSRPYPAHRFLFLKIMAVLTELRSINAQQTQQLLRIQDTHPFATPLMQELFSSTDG
Procedure, shortened: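 Cell-based rPXR activation assay: rPXR cells, 2,000 per well, rested 5hr at 37 C, then exposed to compounds in DMSO for 24 hr at 37 C. Luciferase activity read by One-Glo luminescence after 30 min at room temperature.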

[14] = biological target: Nuclear receptor subfamily 1 group I member 2 (Homo sapiens) (UniProt O75469); assay: CYP3A4 induction through human pregnane X receptor (PXR) by small molecules, qHTS assay (AID 1346984); further: nearly all actives have a fitted effect of over 40% in size
Procedure, shortened: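 DPX-2 cells (HepG2 co-transfected with PXR and CYP3A4 promoter-luciferase) treated with compounds 24 h at 37C; luciferin-IPA CYP3A4 substrate 3uM final added for 3 h, then One-Glo; luminescence read. qHTS format.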

[15] = biological target: Nuclear receptor subfamily 1 group I member 2 (Homo sapiens) (UniProt O75469); assay: Human pregnane X receptor (PXR) activation by small molecules, qHTS assay (AID 1346985); further: nearly all actives have a fitted effect of over 40% in size
Procedure, shortened: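 DPX-2 cells (HepG2 co-transfected with a PXR response element and a CYP3A4-promoter luciferase construct) were seeded at 2,000 per well, rested 5 hr at 37C, then exposed to DMSO-dissolved compounds for 24 hr. Activation was read as luciferase luminescence.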

Row | SMILES | Potency [1] | Potency [2] | Potency [3] | Potency [4] | Potency [5] | Potency [6] | Potency [7] | Potency [8] | Potency [9] | Potency [10] | Potency [11] | Potency [12] | max activation [13] | Potency [14] | outcome [15] | activity change, negative = inhibition [8] | activity change, negative = inhibition [9] | activity change, negative = inhibition [12]
1 | COc1c2ccoc2cc2oc(=O)ccc12 | inactive | inactive | inactive | inactive | inactive | 55.7 µM (active) and 21.7 µM (active) | 4.08 µM (active) and inactive | 5.77 µM (active) and 8.94 µM (active) | 2.89 µM (active) and 2.52 µM (active) | 364 nM (active) and 283 nM (active) | inactive | 6.47 µM (active) and 10 µM (active) |  |  |  |  |  | 
2 | CC1(C)C(=O)N(Cl)C(=O)N1Cl | inactive | inactive | inactive | inactive | inactive | inactive | inactive | 71.1 µM (active) | inactive | inactive | inactive | inactive |  |  |  |  |  | 
3 | COc1c(Cl)ccc(Cl)c1C(=O)O | inactive | inactive | inactive | inactive | inactive | inactive | inactive | inactive | 39.9 µM (active) | inactive | inactive | inactive |  |  |  |  |  | 
4 | OB(O)O | inactive | inactive | inactive | inactive | inactive | inactive | inactive | inactive | inactive | inactive | inactive | inactive | -0.586% (inactive) | inactive | inactive |  |  | 
5 | OC[C@H]1O[C@@H](Oc2ccc(O)cc2)[C@H](O)[C@@H](O)[C@@H]1O | inactive | inactive | inactive | inactive | inactive | inactive | inactive | inactive | inactive | inactive | inactive | inactive | -0.143% (inactive) |  | inactive |  |  | 
6 | O=C1C(N(CO)C(=O)NCO)N(CO)C(=O)N1CO (stereo not given) | inactive | inactive | inactive | inactive | inactive | inactive | inactive | inactive | inactive | inactive | inactive | inactive |  |  |  |  |  | 
7 | CCn1cc(C(=O)O)c(=O)c2cc3c(cc21)OCO3 | inactive | inactive | inactive | inactive | inactive | inactive | inactive | 51 µM (active) |  |  |  |  |  |  |  | -7.51% [at 23.6 µM] (inactive) | 4.54% [at 23.6 µM] (inactive) | -0.272% [at 23.6 µM] (inactive)
8 | CC(=O)OCc1ccc2c(c1)OCO2 | inactive | inactive | inactive | inactive | inactive | inactive | inactive | 35.7 µM (active) and 31.7 µM (active) | 25.2 µM (active) and 35.6 µM (active) | 2.01 µM (active) and 2.52 µM (active) | inactive | 20.1 µM (active) and 39.9 µM (active) |  |  |  |  |  | 
